# Test results reported in PubChem BioAssay.
# Where “and” joins values, the source holds several entries; their conditions need not be identical. Identical values can stand only once. Calls of active or inactive are those of the source.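 Rule for the calls, unless noted: active = thallium flux through the channel raised or lowered by more than 3 SD from vehicle-only wells, actives on both sides; inactive = the rest.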
# What was measured:
# [1] = P. berghei load reduction in hepatocytes – cell-based, HepG2, luciferase luminescence, HepG2 viability, primary screen (AID 624349; in the data active = parasite load remaining mostly below about 12%, no sharp cut-off; inactive = mostly above about 10%;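 note: 100% = mean of DMSO negative control wells on the same plate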); conditions: P. berghei liver stage in HepG2, luciferase luminescence, concentration not given here; parasite load remaining: stronger effect = lower value; viability: measured here: HepG2 viability without parasites
# [2] = signal quenchers or enhancers, Cy5 substrate/SSB – biochemical, NIH Clinical Collection, E. coli SSB, artefact control for HCV NS3 helicase inhibitor project (AID 743268; call rule not given here); conditions: Cy5-oligo bound E. coli SSB, fluorescence interference
# [3] = tested on: Hepatitis C virus NS3 helicase; experiment: blockers of NS3h binding to DNA – biochemical, fluorescence polarization, NIH Clinical Collection, primary screen (AID 743270; call rule not given here); conditions: NS3 helicase binding to Cy5-dT15 DNA, stronger effect = higher value, concentration not given here
# [4] = molecular target: Single-stranded DNA-binding protein (Escherichia coli (strain K12)) (UniProt P0AGE0); experiment: SSB-ssDNA binding inhibitors – biochemical, fluorescence polarization, NIH Clinical Collection, counter-screen for HCV NS3 helicase inhibitor project (AID 743271; in the data active = inhibition above about 28%); conditions: E. coli SSB-DNA binding, stronger effect = higher value, concentration not given here
# [5] = compounds distorting NS3 helicase fluorescence signal – biochemical, NIH Clinical Collection, artefact control for HCV NS3 helicase inhibitor project (AID 743272; call rule not given here;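 note: HCV NS3 helicase with a Cy5 labelled single stranded DNA probe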); conditions: fluorescence interference counterscreen, HCV NS3 helicase assay; stronger effect = lower value
# [6] = tested on: Neuropilin-2 / VEGF-C interaction (human); experiment: small molecules blocking Neuropilin-2/VEGF-C interaction – biochemical, microplate binding format, z-score (AID 743281; call rule not given here); conditions: microplate NRP2/VEGF-C binding assay; stronger effect = lower value
# [7] = modulation of C. elegans fzo-1 (AID 1259413; call rule not given here;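 note: fzo-1 mutant C. elegans worms in liquid wells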); conditions: C. elegans fzo-1 modulator screen, mean read-out; stronger effect = higher value
# [8] = viability loss with induced miR-34 in A549 – imaging, A549 dox-inducible miR-34, nuclei and caspase counts, primary screen (AID 1347080;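 active = compounds whose cell count with miR-34 switched on is under 0.7 times the count with it off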); conditions: A549 miR-34 inducible, Hoechst nuclei count, 48 h
# [9] = galactose survival enhancers in mitochondrial complex I cybrids – cell-based, galactose medium, ATP luminescence, primary screen (AID 1645843;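 active = z-score of at least 1.8 in each of two replicates, scored against plate mean and spread of sample wells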;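 note: positive z means more ATP and so rescue of galactose-driven cybrid death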); conditions: complex I mutant cybrid cells, 72 h, stronger effect = higher value
# F380Y = experiment: BK channel mutant inhibitors and activators – cell-based, U2OS BacMam, thallium flux, beta subunits, selectivity assay, profiling panel (AID 1259406); conditions: U2OS BacMam BK variants, at 30 µM;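 note: initial slope of Thallos dye fluorescence rise after thallium is added; log ratio against the mean of 0.3% DMSO vehicle wells on the same plate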
# F380Y/beta1 = experiment: as above; conditions: U2OS BacMam BK variants, at 30 µM
# F380Y/beta2Delta = experiment: as above; conditions: U2OS BacMam BK variants, at 30 µM
# F380Y/beta4 = experiment: as above; conditions: U2OS BacMam BK variants, at 30 µM
# [10] = molecular target: Calcium-activated potassium channel subunit alpha-1 (Homo sapiens) + Leucine-rich repeat-containing protein 26 (Homo sapiens) (UniProt Q12791+Q2I0M4); experiment: as above; conditions: U2OS BacMam BK variants, F380Y/Slo1WT/gamma1, at 30 µM
# R275C = experiment: as above; conditions: U2OS BacMam BK variants, at 30 µM
# R275C/beta1 = experiment: as above; conditions: U2OS BacMam BK variants, at 30 µM
# R275C/beta2Delta = experiment: as above; conditions: U2OS BacMam BK variants, at 30 µM
# R275C/beta4 = experiment: as above; conditions: U2OS BacMam BK variants, at 30 µM
# R275C/Slo1WT/beta2 = experiment: as above; conditions: U2OS BacMam BK variants, at 30 µM
# [11] = tested on: Aerobactin synthetase IucA (Klebsiella pneumoniae); experiment: inhibition of K. pneumoniae IucA enzyme – biochemical, Tocris library, absorbance (AID 1345561; call rule not given here;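 note: 100% = enzyme without compound and 0% = no enzyme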); conditions: purified IucA enzyme assay, absorbance (OD) read-out; stronger effect = lower value;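 tested at 8 µM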
# [12] = MELAS cybrid and Rieske KO viability enhancers – cell-based, MELAS cybrids, Rieske KO mouse fibroblasts, CellTiter-Glo, primary screen (AID 1508586;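 active = mean z-score across replicates of 1.96 or higher in either the MELAS or the Rieske mutant cell line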;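 note: z relative to plate mean and SD of compound and empty wells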); conditions: low glucose
# [13] = measured here: relative caspase fold change +Dox/-Dox
# [14] = measured here: total cells with miR-34 induction, stronger effect = lower value
# [15] = measured here: total cells without miR-34 induction
# [16] = MELAS cybrid survival, CellTiter-Glo 48 h, stronger effect = higher value
# [17] = Rieske KO mouse fibroblast survival, CellTiter-Glo 72 h
# Sequence of Calcium-activated potassium channel subunit alpha-1 (Homo sapiens) + Leucine-rich repeat-containing protein 26 (Homo sapiens) (Q2I0M4 whole entry, looked up, one chain of several): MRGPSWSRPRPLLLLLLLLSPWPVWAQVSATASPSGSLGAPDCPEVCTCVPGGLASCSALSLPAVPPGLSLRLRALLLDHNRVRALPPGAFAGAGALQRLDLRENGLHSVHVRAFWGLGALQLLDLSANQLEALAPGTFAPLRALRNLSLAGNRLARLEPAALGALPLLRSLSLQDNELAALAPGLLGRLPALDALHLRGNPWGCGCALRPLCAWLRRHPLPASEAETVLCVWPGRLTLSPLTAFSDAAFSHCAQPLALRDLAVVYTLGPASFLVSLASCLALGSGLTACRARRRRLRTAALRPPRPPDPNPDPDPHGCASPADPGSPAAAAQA
smiles,measurement,setting,value
Cc1ncc2n1-c1ccc(Cl)cc1C(c1ccccc1F)=NC2,parasite load remaining,[1],105% (inactive)
same,viability,[1],73.5%
same,fluorescence ratio,[2],1.04 (inactive)
same,inhibition,[3],-1.98% (inactive)
same,inhibition,[4],-3.18% (inactive)
same,fluorescence ratio,[5],1.02 (inactive)
same,z-score,[6],-0.669 (inactive)
same,mean signal,[7],220 (inactive)
same,fold change,[8]; stronger effect = lower value,1.08 (inactive)
same,fold change,[8]; [13],1.63
same,cell count,[8]; [14],6900
same,cell count,[8]; [15],6400
same,z-score,[9],0.59 (inactive)
same,log fold change Tl+ flux,F380Y,-0.403 (active)
same,log fold change Tl+ flux,F380Y/beta1,-0.386 (active)
same,log fold change Tl+ flux,F380Y/beta2Delta,-0.205 (active)
same,log fold change Tl+ flux,F380Y/beta4,-0.197 (active)
same,log fold change Tl+ flux,[10],-0.019 (inactive)
same,log fold change Tl+ flux,R275C,-0.0381 (inactive)
same,log fold change Tl+ flux,R275C/beta1,-0.128 (active)
same,log fold change Tl+ flux,R275C/beta2Delta,-0.00496 (inactive)
same,log fold change Tl+ flux,R275C/beta4,0.138 (active)
same,log fold change Tl+ flux,R275C/Slo1WT/beta2,0.000117 (inactive)
CC1CCC[C@H](O)CCCCCc2cc(O)cc(O)c2C(=O)O1 (stereo not given in full),parasite load remaining,[1],34.2% (inactive)
same,viability,[1],64.7%
same,fluorescence ratio,[2],1.04 (inactive)
same,inhibition,[3],2.77% (inactive)
same,inhibition,[4],0.67% (inactive)
same,fluorescence ratio,[5],0.99 (inactive)
same,z-score,[6],-0.653 (inactive)
same,mean signal,[7],252 (inactive)
same,log fold change Tl+ flux,F380Y,0.0327 (inactive)
same,log fold change Tl+ flux,F380Y/beta1,0.0798 (inactive)
same,log fold change Tl+ flux,F380Y/beta2Delta,-0.0124 (inactive)
same,log fold change Tl+ flux,F380Y/beta4,0.0166 (inactive)
same,log fold change Tl+ flux,[10],0.0353 (inactive)
same,log fold change Tl+ flux,R275C,-0.00393 (inactive)
same,log fold change Tl+ flux,R275C/beta1,0.141 (active)
same,log fold change Tl+ flux,R275C/beta2Delta,0.1 (active)
same,log fold change Tl+ flux,R275C/beta4,0.0349 (inactive)
same,log fold change Tl+ flux,R275C/Slo1WT/beta2,0.035 (inactive)
O[C@@H]1CCCC[C@H]1N1CCC(c2ccccc2)CC1,parasite load remaining,[1],78.7% (inactive) and 101% (inactive)
same,viability,[1],93.8% and 73%
same,fluorescence ratio,[2],0.98 (inactive)
same,inhibition,[3],1.19% (inactive)
same,inhibition,[4],0.67% (inactive)
same,fluorescence ratio,[5],0.91 (inactive)
same,z-score,[6],-0.802 (inactive)
same,mean signal,[7],231 (inactive)
same,remaining activity,[11],96.8% (inactive)
same,fold change,[8]; stronger effect = lower value,0.933 (inactive) and 0.866 (inactive)
same,fold change,[8]; [13],1.17 and 0.745
same,cell count,[8]; [14],8520 and 8230
same,cell count,[8]; [15],9130 and 9500
same,z-score,[12]; [16],-0.566 (inactive)
same,z-score,[12]; [17],-0.671
same,z-score,[9],-0.07 (inactive)
CCOC(=O)C1(c2ccccc2)CCN(CCC(C#N)(c2ccccc2)c2ccccc2)CC1,parasite load remaining,[1],6.85% (inactive)
same,viability,[1],62%
same,fluorescence ratio,[2],0.99 (inactive)
same,inhibition,[3],1.98% (inactive)
same,inhibition,[4],4.52% (inactive)
same,fluorescence ratio,[5],0.88 (inactive)
same,z-score,[6],-0.718 (inactive)
same,mean signal,[7],215 (inactive)
same,fold change,[8]; stronger effect = lower value,1.03 (inactive)
same,fold change,[8]; [13],1.81
same,cell count,[8]; [14],4740
same,cell count,[8]; [15],4590
same,z-score,[9],-1.88 (inactive)
same,log fold change Tl+ flux,F380Y,-0.0196 (inactive)
same,log fold change Tl+ flux,F380Y/beta1,-0.0124 (inactive)
same,log fold change Tl+ flux,F380Y/beta2Delta,-0.00205 (inactive)
same,log fold change Tl+ flux,F380Y/beta4,0.0154 (inactive)
same,log fold change Tl+ flux,[10],-0.0542 (inactive)
same,log fold change Tl+ flux,R275C,0.0145 (inactive)
same,log fold change Tl+ flux,R275C/beta1,-0.137 (active)
same,log fold change Tl+ flux,R275C/beta2Delta,-0.169 (active)
same,log fold change Tl+ flux,R275C/beta4,-0.00148 (inactive)
same,log fold change Tl+ flux,R275C/Slo1WT/beta2,0.0218 (inactive)
COc1ccc(CCN)cc1OC,parasite load remaining,[1],69.1% (inactive)
same,viability,[1],72%
same,fluorescence ratio,[2],0.93 (inactive)
same,inhibition,[3],-0.22% (inactive)
same,inhibition,[4],5.91% (inactive)
same,fluorescence ratio,[5],0.92 (inactive)
same,z-score,[6],-0.441 (inactive)
same,mean signal,[7],274 (inactive)
same,fold change,[8]; stronger effect = lower value,1.12 (inactive)
same,fold change,[8]; [13],0.533
same,cell count,[8]; [14],8740
same,cell count,[8]; [15],7830
same,z-score,[12]; [16],0.19 (inactive)
same,z-score,[12]; [17],0.0302
same,z-score,[9],0.46 (inactive)
same,log fold change Tl+ flux,F380Y,-0.0565 (inactive)
same,log fold change Tl+ flux,F380Y/beta1,0.00413 (inactive)
same,log fold change Tl+ flux,F380Y/beta2Delta,-0.0175 (inactive)
same,log fold change Tl+ flux,F380Y/beta4,-0.0433 (inactive)
same,log fold change Tl+ flux,[10],-0.00222 (inactive)
same,log fold change Tl+ flux,R275C,-0.00436 (inactive)
same,log fold change Tl+ flux,R275C/beta1,-0.0128 (inactive)
same,log fold change Tl+ flux,R275C/beta2Delta,-0.00532 (inactive)
same,log fold change Tl+ flux,R275C/beta4,-0.0169 (inactive)
same,log fold change Tl+ flux,R275C/Slo1WT/beta2,-0.0122 (inactive)
C=CCN1CC[C@]23c4c5ccc(O)c4O[C@H]2C(=O)CCC3(O)[C@H]1C5 (stereo not given in full),mean signal,[7],247 (inactive)
CC[C@@H]1C=CC=CC[C@H](C)[C@@H](O)[C@@H](C)C(=O)[C@H](C)[C@@H](O)[C@H](C)C(=O)[C@H](C)[C@@H](O)[C@H](C)C=CC(=O)O[C@H]2[C@@H](C)[C@@H](CC1)O[C@@]1(CC[C@@H](C)[C@@H](C[C@H](C)O)O1)[C@@H]2C,parasite load remaining,[1],1.55% (active)
same,viability,[1],67.4%
same,fluorescence ratio,[2],1.01 (inactive)
same,inhibition,[3],4.36% (inactive)
same,inhibition,[4],7.6% (inactive)
same,fluorescence ratio,[5],0.98 (inactive)
same,log fold change Tl+ flux,F380Y,-0.509 (active)
same,log fold change Tl+ flux,F380Y/beta1,-0.604 (active)
same,log fold change Tl+ flux,F380Y/beta2Delta,-0.884 (active)
same,log fold change Tl+ flux,F380Y/beta4,-0.693 (active)
same,log fold change Tl+ flux,[10],-0.117 (active)
same,log fold change Tl+ flux,R275C,-0.133 (active)
same,log fold change Tl+ flux,R275C/beta1,0.0227 (inactive)
same,log fold change Tl+ flux,R275C/beta2Delta,-0.0422 (inactive)
same,log fold change Tl+ flux,R275C/beta4,-0.0178 (inactive)
same,log fold change Tl+ flux,R275C/Slo1WT/beta2,-0.0132 (inactive)
O=C1CN=C(c2ccccc2)c2cc([N+](=O)[O-])ccc2N1,parasite load remaining,[1],89.5% (inactive)
same,viability,[1],68.5%
same,fluorescence ratio,[2],1.05 (inactive)
same,inhibition,[3],5.94% (inactive)
same,inhibition,[4],2.21% (inactive)
same,fluorescence ratio,[5],1.04 (inactive)
same,z-score,[6],1.12 (inactive)
same,mean signal,[7],253 (inactive)
same,fold change,[8]; stronger effect = lower value,0.945 (inactive)
same,fold change,[8]; [13],1.76
same,cell count,[8]; [14],9060
same,cell count,[8]; [15],9590
same,z-score,[9],1.3 (inactive)
same,log fold change Tl+ flux,F380Y,0.0223 (inactive)
same,log fold change Tl+ flux,F380Y/beta1,-0.0368 (inactive)
same,log fold change Tl+ flux,F380Y/beta2Delta,0.0172 (inactive)
same,log fold change Tl+ flux,F380Y/beta4,0.0387 (inactive)
same,log fold change Tl+ flux,[10],0.000443 (inactive)
same,log fold change Tl+ flux,R275C,-0.0214 (inactive)
same,log fold change Tl+ flux,R275C/beta1,-0.097 (active)
same,log fold change Tl+ flux,R275C/beta2Delta,0.0168 (inactive)
same,log fold change Tl+ flux,R275C/beta4,0.0133 (inactive)
same,log fold change Tl+ flux,R275C/Slo1WT/beta2,0.00947 (inactive)
